Compounds without any hit were thinned out: in the full panel of roughly 79,000, 15% have a hit. Calls of active or inactive are those of the source. Cut-off read from the data, not from the text of the source: active = growth inhibition above about 70%; inactive = the rest.
Key:
[1] = NCI Yeast Anticancer Drug Screen. Data for the rad52 strain (AID 147);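 note: 0% = growth of vehicle-treated control cultures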; settings: S. cerevisiae rad52 mutant growth inhibition, stronger effect = higher value
Procedure, shortened: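 Genetically altered yeast (DNA damage repair defect) treated with compound; inhibition calculated relative to vehicle.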

[2] = NCI Yeast Anticancer Drug Screen. Data for the wt1 strain (AID 149);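 note: 0% = growth of vehicle-treated wt1 cultures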; settings: S. cerevisiae wt1 strain (SPY 50644) growth inhibition, stronger effect = higher value
Procedure, shortened: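 Measured: growth of wt1 yeast under compound versus vehicle treatment, reported as inhibition.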

[3] = NCI Yeast Anticancer Drug Screen. Data for the rad50EPP+ strain (AID 151);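 note: 0% = growth of vehicle-treated control cultures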; settings: S. cerevisiae rad50 mutant strain, stronger effect = higher value
Procedure, shortened: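 Strain rad50EPP+; compound exposure; % growth inhibition vs vehicle.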

[4] = NCI Yeast Anticancer Drug Screen. Data for the mgt1 strain (AID 153); settings: S. cerevisiae mgt1 mutant growth inhibition, stronger effect = higher value
Procedure, shortened: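 Read-out: yeast growth inhibition vs vehicle control. Strain mgt1, drawn from a panel altered in DNA damage repair or cell cycle control.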

[5] = NCI Yeast Anticancer Drug Screen. Data for the rad50 strain (AID 155);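 note: 0% = growth of vehicle-only cultures of the same strain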; settings: S. cerevisiae rad50 strain growth inhibition, stronger effect = higher value
Procedure, shortened: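 Growth of the mutant yeast was measured after compound exposure and referenced to vehicle-treated cultures.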

[6] = NCI Yeast Anticancer Drug Screen. Data for the mec2-1 strain (AID 157); settings: S. cerevisiae mec2-1 strain, stronger effect = higher value
Procedure, shortened: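 Cells of the genetically defined mec2-1 yeast strain are incubated with test compound. Inhibition of growth is calculated against vehicle-treated controls.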

[7] = NCI Yeast Anticancer Drug Screen. Data for the rad14 strain (AID 159);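 note: 0% = growth of vehicle-treated control cultures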; settings: S. cerevisiae rad14 strain growth inhibition, stronger effect = higher value
Procedure, shortened: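 Here, inhibition of yeast growth was measured after compound exposure, using a strain with a genetic defect in DNA damage repair and vehicle-treated cultures as the reference.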

[8] = NCI Yeast Anticancer Drug Screen. Data for the sgs1 mgt1 strain (AID 161);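 note: 0% = growth of cultures given vehicle only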; settings: S. cerevisiae sgs1 mgt1 strain, stronger effect = higher value
Procedure, shortened: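 Read-out: growth inhibition vs vehicle controls. Cells: mutant yeast strain deficient in DNA damage repair.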

[9] = NCI Yeast Anticancer Drug Screen. Data for the CLN2oe strain (AID 163);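 note: 0% = growth of vehicle-only control cultures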; settings: S. cerevisiae CLN2oe strain, stronger effect = higher value
Procedure, shortened: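 Strain altered in cell-cycle control, incubated with compound; growth compared to solvent-treated controls.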

[10] = NCI Yeast Anticancer Drug Screen. Data for the cln2 rad14 strain (AID 165);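 note: 0% = growth equal to vehicle treated cultures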; settings: S. cerevisiae cln2 rad14 strain, stronger effect = higher value
Procedure, shortened: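 The screen exposed genetically defined yeast (cln2 rad14) to test compounds and scored growth inhibition relative to vehicle-treated controls.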

[11] = NCI Yeast Anticancer Drug Screen. Data for the wt2 strain (AID 169);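 note: 0% = growth of vehicle-treated yeast cultures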; settings: S. cerevisiae wt2 strain growth inhibition, stronger effect = higher value
Procedure, shortened: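 Steps: yeast strain treated with compound; growth recorded; inhibition calculated relative to cultures given vehicle alone.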

[12] = NCI Yeast Anticancer Drug Screen. Data for the mlh1 strain (AID 171);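 note: 0% = growth of vehicle-treated control cultures of the same strain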; settings: S. cerevisiae mlh1 strain growth inhibition, stronger effect = higher value
Procedure, shortened: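 Yeast screen: mutant strain plus compound, growth scored against vehicle control wells.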

[13] = NCI Yeast Anticancer Drug Screen. Data for the sgs1 strain (AID 173);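 note: 0% = growth of vehicle-only control cultures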; settings: S. cerevisiae sgs1 mutant, stronger effect = higher value
Procedure, shortened: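 Inhibition of yeast growth served as the measure. The mutant strain was treated with each compound, and growth was normalised to cultures receiving vehicle alone.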

[14] = NCI Yeast Anticancer Drug Screen. Data for the mlh1 rad18 strain (AID 175); settings: S. cerevisiae mlh1 rad18 strain growth inhibition, stronger effect = higher value
Procedure, shortened: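 Compound-treated yeast growth, normalised to vehicle controls. Strain bears defined DNA repair mutations.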

[15] = NCI Yeast Anticancer Drug Screen. Data for the rad18 strain (AID 177); settings: S. cerevisiae rad18 mutant growth inhibition, stronger effect = higher value
Procedure, shortened: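 Inhibition values reflect reduced yeast growth compared with vehicle-treated controls, using a strain engineered with a DNA damage repair defect.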

[16] = at 5.0 µM (retest, dose inferred, filed as 0.5)
[17] = at 50.0 µM (retest, dose inferred, filed as 5.0)

Measured: growth inhibition

CCCCCCCCCCCCOCCOCCOCC(N)=O
inactive: [1]; at 1.2 µM 15% | [1]; at 3.7 µM -11% | [1]; at 11.0 µM 1% | [2]; at 1.2 µM -39% | [2]; at 3.7 µM -39% | [2]; at 11.0 µM -41% | [3]; at 1.2 µM -14% | [3]; at 3.7 µM -20% | [3]; at 11.0 µM -11% | [3]; at 33.0 µM 10% | [4]; at 1.2 µM 9% | [4]; at 3.7 µM -8% | [4]; at 11.0 µM -10% | [5]; at 1.2 µM 6% | [5]; at 3.7 µM -1% | [5]; [16] 36% | [5]; at 11.0 µM 10% | [5]; [17] 36% | [6]; at 1.2 µM -6% | [6]; at 3.7 µM -6% | [6]; [16] 39% | [6]; at 11.0 µM 16% | [6]; [17] 29% | [7]; at 1.2 µM -9% | [7]; at 3.7 µM -11% | [7]; at 11.0 µM -17% | [8]; [16] 5% | [9]; at 1.2 µM -15% | [9]; at 3.7 µM -18% | [9]; at 11.0 µM -13% | [10]; [16] 61% | [11]; at 1.2 µM -26% | [11]; at 3.7 µM -20% | [11]; at 11.0 µM -12% | [12]; at 1.2 µM -12% | [12]; at 3.7 µM -12% | [12]; at 11.0 µM 6% | [13]; at 1.2 µM -12% | [13]; at 3.7 µM -15% | [13]; at 11.0 µM -5% | [14]; [16] 26% | [14]; [17] 43% | [15]; at 1.2 µM -18% | [15]; at 3.7 µM -31% | [15]; at 11.0 µM -18%
active: [1]; at 33.0 µM 97% | [1]; at 100.0 µM 96% | [2]; at 33.0 µM 95% | [2]; at 100.0 µM 94% | [3]; at 100.0 µM 80% | [4]; at 33.0 µM 97% | [4]; at 100.0 µM 96% | [5]; at 33.0 µM 97% | [5]; at 50.0 µM 91.2% | [5]; at 100.0 µM 95% | [6]; at 33.0 µM 97% | [6]; at 50.0 µM 92.5% | [6]; at 100.0 µM 95% | [7]; at 33.0 µM 97% | [7]; at 100.0 µM 94% | [8]; [17] 98% | [8]; at 50.0 µM 93.3% | [9]; at 33.0 µM 96% | [9]; at 100.0 µM 93% | [10]; [17] 97% | [10]; at 50.0 µM 89.5% | [11]; at 33.0 µM 97% | [11]; at 100.0 µM 96% | [12]; at 33.0 µM 93% | [12]; at 100.0 µM 96% | [13]; at 33.0 µM 96% | [13]; at 100.0 µM 94% | [14]; at 50.0 µM 91.1% | [15]; at 33.0 µM 97% | [15]; at 100.0 µM 95%
